Test systems include SR leukemia; RPMI-8226 leukemia; OVCAR-8 ovarian; OVCAR-5 ovarian; OVCAR-4 ovarian; SK-OV-3 ovarian; IGROV1 ovarian; OVCAR-3 ovarian; HS 578T breast; NCI/ADR-RES ovarian; T-47D breast; BT-549 breast; MDA-MB-435 melanoma; SW-620 colon; MCF7 breast; HCT-116 colon; HCC-2998 colon; KM12 colon.
What all share (assay): NCI-60 one-dose screen, 48 h (100 = growth as untreated, 0 = no growth, -100 = all killed)
Holding throughout (details): 10 µM unless noted

This note sets out measurements from PubChem BioAssay (NCI).

Compounds without any hit were thinned out: in the full panel of roughly 83,000, 20% have a hit.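 Percent growth is the endpoint: 0 to 100 indicates growth inhibition (40 means 60% inhibition), 0 means no net growth, and negative values indicate cell death.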 Unmarked numbers belong to inactive results. Activity calls are given as the source filed them. The calls were made as follows: active = growth percent below 10; inactive = the rest.

As to `Nc1nc2c(c(=O)[nH]1)C(c1ccc3c(c1)OCO3)C=C(C(=O)O)N2` (centres undefined), the growth with SR leukemia was 103%; in the assay on RPMI-8226 leukemia, 129%; with OVCAR-8 ovarian, 106%; with OVCAR-5 ovarian, 114%; in the assay with OVCAR-4 ovarian, 103%; with SK-OV-3 ovarian it was 118%. For the same molecule, the growth with IGROV1 ovarian is 111%; in the assay on OVCAR-3 ovarian, 123%; in the assay with HS 578T breast, 106%; with NCI/ADR-RES ovarian, 109%; in the assay with T-47D breast, 106%; in the assay with BT-549 breast, 91.9%. The growth in the assay with MDA-MB-435 melanoma was 97.7%; in the assay with SW-620 colon, 106%; in the assay with MCF7 breast it was 92.7%; with HCT-116 colon it was 99.4%; in the assay on HCC-2998 colon, 104%; with KM12 colon, 110%.
Regarding `N=c1c(S(=O)(=O)c2ccccc2)cc2c(=O)n3ccccc3nc2n1C1CCCC1`, the growth was 82.4% with SR leukemia; 92.9% in the assay on RPMI-8226 leukemia; 88.3% with OVCAR-8 ovarian; 103% in the assay with OVCAR-5 ovarian; 95.5% with OVCAR-4 ovarian; 104% in the assay with SK-OV-3 ovarian. The growth with IGROV1 ovarian is 97%; in the assay on OVCAR-3 ovarian, 93.9%; with HS 578T breast, 95.6%; in the assay on NCI/ADR-RES ovarian, 87.4%; with T-47D breast, 79.8%; in the assay with BT-549 breast, 89.3%. Further, the growth is 108% in the assay with MDA-MB-435 melanoma; 99.3% in the assay with SW-620 colon; 93.8% in the assay with MCF7 breast; 91.5% in the assay on HCT-116 colon; 103% in the assay with HCC-2998 colon; 98.5% in the assay with KM12 colon.
Regarding `COc1ccc(-c2cc(-c3c(C)oc4cc5occc5c(OC)c4c3=O)nc(N)c2C#N)cc1OC`, the growth is 5.99% (active) in the assay on SR leukemia; 55.2% with RPMI-8226 leukemia; 61.2% in the assay with OVCAR-8 ovarian; 92.9% in the assay on OVCAR-5 ovarian; 74.6% in the assay on OVCAR-4 ovarian; 75.7% with SK-OV-3 ovarian. Also, the growth in the assay on IGROV1 ovarian was 51.8%; in the assay with OVCAR-3 ovarian it was 77.4%; in the assay with HS 578T breast it was 53.5%; in the assay on NCI/ADR-RES ovarian, 61.9%; in the assay with T-47D breast, 41.2%; in the assay on BT-549 breast, 70.8%. In addition, the growth with MDA-MB-435 melanoma is 17.6%; with SW-620 colon, 57.5%; in the assay on MCF7 breast, 24.8%; in the assay with HCT-116 colon, 53.7%; in the assay on HCC-2998 colon, 98%; in the assay with KM12 colon, 59.6%.
`NS(=O)(=O)c1ccc(CCNC(=O)/C=C/c2ccc(Cl)cc2)cc1`: the growth with SR leukemia is 75.6%; in the assay with RPMI-8226 leukemia it was 98.3%; in the assay on OVCAR-8 ovarian, 95.1%; in the assay with OVCAR-5 ovarian, 98.5%; with OVCAR-4 ovarian it was 87.1%; in the assay with SK-OV-3 ovarian it was 105%. The growth in the assay on IGROV1 ovarian was 91.7%; with OVCAR-3 ovarian it was 105%; in the assay with HS 578T breast, 98.2%; with NCI/ADR-RES ovarian, 103%; in the assay on T-47D breast, 90.7%; with BT-549 breast, 108%. In addition, the growth in the assay with MDA-MB-435 melanoma is 95.6%; with SW-620 colon, 102%; in the assay with MCF7 breast it was 92.5%; in the assay on HCT-116 colon it was 100%; in the assay with HCC-2998 colon it was 116%; in the assay on KM12 colon it was 98.6%.
Regarding `Nc1c2c(nc3ccc(Cl)cc13)CC(c1ccccc1)CC2=O` (centres undefined), the growth is 14.3% with SR leukemia; 25.8% in the assay with RPMI-8226 leukemia; 72.1% with OVCAR-8 ovarian; 73.2% in the assay on OVCAR-5 ovarian; 89.2% with OVCAR-4 ovarian; 76.9% in the assay on SK-OV-3 ovarian. The growth was 38.3% in the assay on IGROV1 ovarian; 20.6% in the assay on OVCAR-3 ovarian; 73.5% with HS 578T breast; 22.5% with NCI/ADR-RES ovarian; 54.1% in the assay on T-47D breast; 39.8% with BT-549 breast. For the same molecule, the growth in the assay on MDA-MB-435 melanoma was -39.7% (active); with SW-620 colon it was 24.8%; in the assay on MCF7 breast it was 19%; in the assay with HCT-116 colon, 20.3%; with HCC-2998 colon, 67.3%; in the assay on KM12 colon, 26.4%.
Turning to `CCC(=O)c1c(C)[nH]c(C)c1C`, the growth with SR leukemia is 70.7%; with RPMI-8226 leukemia it was 113%; with OVCAR-8 ovarian, 85.1%; with OVCAR-5 ovarian, 48.8%; in the assay with OVCAR-4 ovarian, 123%; in the assay on SK-OV-3 ovarian, 93%. In addition, the growth in the assay with IGROV1 ovarian was 76.1%; in the assay with OVCAR-3 ovarian, 115%; in the assay on HS 578T breast it was 138%; with NCI/ADR-RES ovarian, 85.3%; in the assay on T-47D breast it was 104%; with BT-549 breast it was 94%. Moreover, the growth in the assay with MDA-MB-435 melanoma was 95.1%; in the assay with SW-620 colon, 52.3%; in the assay with MCF7 breast, 61.1%; in the assay with HCT-116 colon, 47.2%; in the assay with HCC-2998 colon, 114%; in the assay on KM12 colon, 102%.
As for `CC(C)C[C@@H](NC(=O)[C@@H](Cc1ccccc1)NC(=O)c1cnccn1)B1O[C@H]2[C@H](O)[C@@H](C(=O)NCCCC[C@@H]3NC(=O)[C@@H](Cc4ccccc4)NC(=O)[C@H](CC(=O)O)NC(=O)CNC(=O)[C@H](CCCN=C(N)N)NC3=O)O[C@@H](CN)[C@H]2O1`, the growth in the assay on SR leukemia is 1.66% (active); in the assay on RPMI-8226 leukemia it was 0.803% (active); in the assay with OVCAR-8 ovarian, -42.6% (active); with OVCAR-5 ovarian, -19.2% (active); with OVCAR-4 ovarian, -27.9% (active); in the assay on SK-OV-3 ovarian it was -42.2% (active). In addition, the growth with IGROV1 ovarian was 4.07% (active); with OVCAR-3 ovarian, -55.3% (active); with HS 578T breast, 4.75% (active); in the assay with NCI/ADR-RES ovarian, 7.01% (active); in the assay with T-47D breast it was -70.4% (active); in the assay on BT-549 breast, -66.1% (active). In addition, the growth in the assay with MDA-MB-435 melanoma is -78.1% (active); with SW-620 colon, -47.7% (active); in the assay on MCF7 breast it was -17.1% (active); in the assay with HCT-116 colon, -50% (active); in the assay on HCC-2998 colon, -78.9% (active); in the assay on KM12 colon it was -43.9% (active).
Consider `C#Cc1cccc(NC(=O)C2CCCN(C(=O)CCl)C2)c1` (centres undefined), for which the growth in the assay with SR leukemia was 10.9% [8.25 µM]; with RPMI-8226 leukemia, 64.4% [8.25 µM]; with OVCAR-8 ovarian it was 30.1% [8.25 µM]; with OVCAR-5 ovarian, 78.8% [8.25 µM]; in the assay on OVCAR-4 ovarian, 68.9% [8.25 µM]; in the assay on SK-OV-3 ovarian, 89.8% [8.25 µM]. Further, the growth in the assay with IGROV1 ovarian is -72% [8.25 µM] (active); with OVCAR-3 ovarian it was 5.16% [8.25 µM] (active); in the assay with HS 578T breast it was 85.6% [8.25 µM]; in the assay on NCI/ADR-RES ovarian, 93.2% [8.25 µM]; in the assay with T-47D breast it was 84.2% [8.25 µM]; with BT-549 breast, 55.1% [8.25 µM]. Also, the growth in the assay with MDA-MB-435 melanoma is 43.8% [8.25 µM]; with SW-620 colon it was 20.5% [8.25 µM]; in the assay on MCF7 breast, 59.1% [8.25 µM]; in the assay on HCT-116 colon, 13% [8.25 µM]; in the assay with HCC-2998 colon, 97.2% [8.25 µM]; with KM12 colon, 94.7% [8.25 µM].
